Drawing on PubChem BioAssay (Tox21), this text covers outcome and Potency for eight compounds.

In assay [1] the target is Thyrotropin receptor (Homo sapiens) (UniProt P16473). The experiment in a line: qHTS assay to identify small molecule antagonists of the thyroid stimulating hormone receptor (TSHR) signaling pathway (AID 1259385; calls by dose curve; note: nearly all actives have a fitted effect of over 20% in size). In short, it runs like this:
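TSHR-HEK293 cells (800/well) plated 18 h, then compounds with Ro20-1724 and TSH at 1.5 ng/mL final, 30 min at room temperature. cAMP quantified by HTRF (cAMP-d2/anti-cAMP-cryptate, 1 h); 15 concentrations in triplicate.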
In general terms: Quantitative high-throughput screening tests each substance at several concentrations.

Assay [2] can be described thus: qHTS assay to identify small molecule agonists of the estrogen receptor alpha (ER-alpha) signaling pathway in the presence of an antagonist - cell viability counter screen (AID 1259386).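 Note: series mostly up to about 92 µM; cells exposed to compounds for 22 h at 37 °C before the viability read; nearly all actives have a fitted effect of over 30% in size.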 The essentials: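 ICI-182,780 at 10.0nM final accompanies the compound titration (15 concentrations, 22hr, 37C) on VM7Luc4E2 cells. The CellTiter-Fluor fluorescence readout runs in the same wells as the luciferase assay.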

For assay [3], the target named is Progesterone receptor (Homo sapiens) (UniProt P06401). The experiment in a line: qHTS assay to identify small molecule agonists of the progesterone receptor (PR) signaling pathway (AID 1346784; calls by dose curve; note: nearly all actives have a fitted effect of over 30% in size). In short, it runs like this:
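HEK 293T PR-UAS-bla reporter cells, 2% charcoal-stripped FBS; 6 hr settle at 37C/5% CO2, compound (DMSO) 16 hr, LiveBLAzer B/G FRET substrate 2 hr RT, fluorescence intensity read.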

The target is the same in assay [4]. The experiment in a line: qHTS assay to identify small molecule antagonists of the progesterone receptor (PR) signaling pathway (AID 1346795; active = well fitted inhibition curve with a large enough effect in the signal ratio in the repeat runs, not every such curve was filed as active; the % refers to the signal ratio; note: potency is the fitted concentration of half-maximal effect). In short, it runs like this:
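Beta-lactamase reporter, HEK293T PR-UAS-bla line; 2% charcoal-stripped FBS; 6 hr pre-incubation, 37C/5% CO2. Compound + R5020 1 nM final, 16 hr. LiveBLAzer B/G FRET substrate, 2 hr RT; fluorescence intensity read.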

Assay [5] can be described thus: qHTS assay to identify small molecule antagonists of the progesterone receptor (PR) signaling pathway - cell viability counter screen (AID 1346798). Note: series mostly up to about 92 µM; nearly all actives have a fitted effect of over 50% in size. The essentials:
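Luminescence readout (CellTiter-Glo, 30 min, RT) of viability in PR-UAS-bla HEK293T cells exposed to compound and R5020 agonist for 16 hr at 37C, 5% CO2; run in the same wells as the beta-lactamase reporter read.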

Assay [6] is described as follows: qHTS assay to identify small molecule agonists of the progesterone receptor (PR) signaling pathway - cell viability counter screen (AID 1346799; calls by dose curve; note: nearly all actives have a fitted effect of over 45% in size). In short, it runs like this: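 HEK293T PR-UAS-bla, 3,000 cells/well, 2% charcoal-stripped FBS; 6 h settle, compound 16 h at 37C/5% CO2; LiveBLAzer 2 h RT, then CellTiter-Glo 30 min RT, luminescence read.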
Assay [7] is described as follows: qHTS assay to identify small molecule antagonists of the TGF-beta/Smad signaling pathway - cell viability counter screen (AID 1346824). Note: nearly all actives have a fitted effect of over 50% in size. In short, it runs like this: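 SBE-bla HEK 293T cells, incubated overnight, then compound plus 0.25 ng/mL TGF-beta1 (stock added) for 5 hr at 37 C. Viability was read in the same wells by CellTiter-Glo luminescence after 30 min at room temperature.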

Assay [8] is described as follows: qHTS assay to identify small molecule agonists of the TGF-beta/Smad signaling pathway - cell viability counter screen (AID 1346829). Note: top concentration of the series differs between compounds; nearly all actives have a fitted effect of over 45% in size. In short, it runs like this: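 Compound-treated SBE-bla HEK 293T cells (5 hr, 37 C) were assessed for viability with CellTiter-Glo in parallel with the reporter read.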
A short description of assay [9]: qHTS assay to identify small molecule agonists of the TGF-beta/Smad signaling pathway (AID 1346859; active = well fitted activation curve with a large enough effect in the signal ratio in the repeat runs, not every such curve was filed as active; the % refers to the signal ratio; note: series mostly up to about 77 µM). The essentials:
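Read-out: fluorescence at 460 and 530 nm (405 nm excitation) after a 2 hr room-temperature incubation with beta-lactamase FRET substrate. SBE-bla HEK 293T cells had been treated with test compounds for 5 hr at 37 C.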

Assay [10] addresses Thyrotropin-releasing hormone receptor (Homo sapiens) (UniProt P34981). As to the kind of experiment: qHTS assay to identify small molecule antagonists of the thyrotropin-releasing hormone receptor (TRHR) signaling pathway (AID 1346877; active = well fitted inhibition curve with a large enough effect in the repeat runs, not every such curve was filed as active; note: potency is the fitted concentration of half-maximal effect). The essentials: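 Screening used HEK293 cells engineered with TRHR, with a brief 5 min room-temperature compound exposure preceding addition of TRH to 1 nM. The read-out was kinetic calcium-dye fluorescence, concentration-response from 15 doses in triplicate.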

The target is the same in assay [11]. As to the kind of experiment: qHTS assay to identify small molecule agonists of the thyrotropin-releasing hormone receptor (TRHR) signaling pathway (AID 1346891; calls by dose curve; note: potency is the fitted concentration of half-maximal effect;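 for activation: HEK293 cells expressing TRHR with calcium dye readout; series mostly up to about 58 µM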). In short, it runs like this:
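HEK293/TRHR cells, 1500 per well, 18 h 37 °C; Ca dye 2 h 37 °C; pin-tool compound addition (agonist mode); kinetic fluorescence 3 min, 1 s reads; 15 concentrations, triplicate.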

Assay [12] in a line: Human pregnane X receptor (PXR) small molecule agonists, qHTS cell viability counter screen (AID 1346977). Note: nearly all actives have a fitted effect of over 50% in size. The essentials: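 Fluorescence read-out (CellTiter-Fluor) of viability in PXR-Luc HepG2 cells, multiplexed with the luciferase agonist read. Compounds in DMSO added after 5hr plating; 24hr total exposure at 37C, 5% CO2.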
Assay [13] is described as follows: Caspase-3/7 induction in HepG2 cells by small molecules, qHTS assay (AID 1346978). Note: nearly all actives have a fitted effect of over 15% in size. In short, it runs like this: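 Wild-type HepG2 cells, 2,000/well, settled 5 hr at 37 C and 5% CO2, then compound-treated for 17 hr; caspase-3/7 activity read by luminescent Caspase-Glo 3/7 after 30 min at room temperature.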
Assay [14] in a line: Caspase-3/7 induction in CHO-K1 cells by small molecules, qHTS cell viability counter screen (AID 1346979). Note: nearly all actives have a fitted effect of over 35% in size. The essentials:
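CHO-K1 wt, 1,500 cells/well; 5hr pre-incubation 37C/5% CO2; compound pin transfer (DMSO); 16hr exposure; CellTiter-Fluor added, 1hr, fluorescence read.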

Assay [15] can be described thus: Caspase-3/7 induction in CHO-K1 cells by small molecules, qHTS assay (AID 1346980). Note: nearly all actives have a fitted effect of over 15% in size. In short, it runs like this: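 Wild-type CHO-K1 cells exposed to compounds for 17hr at 37 C, 5% CO2. Caspase-3/7 activity then measured by Caspase-Glo 3/7 luminescence after 30min at room temperature.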
The target of assay [16] is Nuclear receptor subfamily 1 group I member 2 (Homo sapiens) (UniProt O75469). As to the kind of experiment: Human pregnane X receptor (PXR) small molecule agonists, qHTS assay (AID 1346982). Note: nearly all actives have a fitted effect of over 35% in size. Note: potency is the fitted concentration of half-maximal effect. The essentials: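 We seeded PXR-Luc HepG2 cells in assay medium containing 5% charcoal-stripped FBS, added compounds 5 hr later, incubated 24 hr, and read luminescence with ONE-Glo reagent.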

For assay [17] the target is unchanged. The experiment in a line: CYP3A4 induction through human pregnane X receptor (PXR) by small molecules, qHTS assay (AID 1346984). Note: nearly all actives have a fitted effect of over 40% in size. The essentials:
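qHTS, concentration-response format: HepG2 DPX-2 line, PXR/CYP3A4-luc. Exposure 24 h, 37C. Substrate Luciferin-IPA 3uM final, 3 h. Detection One-Glo, 30 min RT.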

Assay [18] shares this target. As to the kind of experiment: Human pregnane X receptor (PXR) activation by small molecules, qHTS assay (AID 1346985). Note: nearly all actives have a fitted effect of over 40% in size. In short, it runs like this: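 DPX-2 cells (HepG2 co-transfected with a PXR response element and a CYP3A4-promoter luciferase construct) were seeded at 2,000 per well, rested 5 hr at 37C, then exposed to DMSO-dissolved compounds for 24 hr. Activation was read as luciferase luminescence.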

Assay [19] in a line: Caspase-3/7 induction in HepG2 cells by small molecules, qHTS cell viability counter screen (AID 1346981). Note: series mostly up to about 92 µM; nearly all actives have a fitted effect of over 30% in size. In short, it runs like this:
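Multiplexed with the caspase-3/7 assay: HepG2 cells, 16 hr compound treatment, CellTiter-Fluor viability detection by fluorescence.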

“And” between values parts separate entries of the source, which are not always exact repeats. Equal entries are not always repeated. Inconclusive results are not listed. The source made the active and inactive calls. Unless noted, calls come from the whole dose curve; as a rule, active = well fitted curve in the direction sought with a large enough effect in the repeat runs; inconclusive = weak or mixed curves; inactive = no such curve, though single readings can be large; an effect the other way counts as inactive or inconclusive.

Chain of Thyrotropin receptor (Homo sapiens) (P16473 whole entry, looked up): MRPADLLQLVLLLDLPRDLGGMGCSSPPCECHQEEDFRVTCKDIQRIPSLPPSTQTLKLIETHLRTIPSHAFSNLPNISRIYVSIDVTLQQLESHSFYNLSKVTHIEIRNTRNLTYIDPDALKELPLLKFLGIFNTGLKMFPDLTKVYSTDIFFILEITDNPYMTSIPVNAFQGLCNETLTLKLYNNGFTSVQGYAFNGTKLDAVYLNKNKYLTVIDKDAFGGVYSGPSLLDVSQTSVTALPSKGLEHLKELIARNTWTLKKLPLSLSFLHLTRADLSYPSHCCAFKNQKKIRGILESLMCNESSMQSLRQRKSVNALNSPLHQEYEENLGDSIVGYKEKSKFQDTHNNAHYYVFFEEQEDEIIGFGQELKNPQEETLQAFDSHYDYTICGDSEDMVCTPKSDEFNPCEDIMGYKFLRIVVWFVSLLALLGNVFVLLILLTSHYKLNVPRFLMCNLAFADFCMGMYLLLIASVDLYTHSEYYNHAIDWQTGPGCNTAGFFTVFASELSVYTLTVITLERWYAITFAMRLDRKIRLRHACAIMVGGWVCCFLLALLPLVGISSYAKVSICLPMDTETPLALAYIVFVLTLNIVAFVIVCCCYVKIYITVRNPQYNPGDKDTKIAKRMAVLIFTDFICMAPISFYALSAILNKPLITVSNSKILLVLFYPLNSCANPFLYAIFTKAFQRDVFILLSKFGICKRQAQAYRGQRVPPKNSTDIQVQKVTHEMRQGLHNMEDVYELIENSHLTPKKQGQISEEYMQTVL
Chain of Nuclear receptor subfamily 1 group I member 2 (Homo sapiens) (O75469 whole entry, looked up): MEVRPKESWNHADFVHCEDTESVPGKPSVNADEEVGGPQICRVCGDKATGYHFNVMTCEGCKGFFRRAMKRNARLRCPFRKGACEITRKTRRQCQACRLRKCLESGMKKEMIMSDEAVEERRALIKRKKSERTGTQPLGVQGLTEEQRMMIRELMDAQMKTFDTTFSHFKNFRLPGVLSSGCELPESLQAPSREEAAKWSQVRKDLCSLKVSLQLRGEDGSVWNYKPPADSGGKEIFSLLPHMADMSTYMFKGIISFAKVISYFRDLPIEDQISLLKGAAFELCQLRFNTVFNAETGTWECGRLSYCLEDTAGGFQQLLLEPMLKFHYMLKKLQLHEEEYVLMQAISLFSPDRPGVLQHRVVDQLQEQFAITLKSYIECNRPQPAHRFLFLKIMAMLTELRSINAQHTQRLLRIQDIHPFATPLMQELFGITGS
Chain of Progesterone receptor (Homo sapiens) (P06401 whole entry, looked up): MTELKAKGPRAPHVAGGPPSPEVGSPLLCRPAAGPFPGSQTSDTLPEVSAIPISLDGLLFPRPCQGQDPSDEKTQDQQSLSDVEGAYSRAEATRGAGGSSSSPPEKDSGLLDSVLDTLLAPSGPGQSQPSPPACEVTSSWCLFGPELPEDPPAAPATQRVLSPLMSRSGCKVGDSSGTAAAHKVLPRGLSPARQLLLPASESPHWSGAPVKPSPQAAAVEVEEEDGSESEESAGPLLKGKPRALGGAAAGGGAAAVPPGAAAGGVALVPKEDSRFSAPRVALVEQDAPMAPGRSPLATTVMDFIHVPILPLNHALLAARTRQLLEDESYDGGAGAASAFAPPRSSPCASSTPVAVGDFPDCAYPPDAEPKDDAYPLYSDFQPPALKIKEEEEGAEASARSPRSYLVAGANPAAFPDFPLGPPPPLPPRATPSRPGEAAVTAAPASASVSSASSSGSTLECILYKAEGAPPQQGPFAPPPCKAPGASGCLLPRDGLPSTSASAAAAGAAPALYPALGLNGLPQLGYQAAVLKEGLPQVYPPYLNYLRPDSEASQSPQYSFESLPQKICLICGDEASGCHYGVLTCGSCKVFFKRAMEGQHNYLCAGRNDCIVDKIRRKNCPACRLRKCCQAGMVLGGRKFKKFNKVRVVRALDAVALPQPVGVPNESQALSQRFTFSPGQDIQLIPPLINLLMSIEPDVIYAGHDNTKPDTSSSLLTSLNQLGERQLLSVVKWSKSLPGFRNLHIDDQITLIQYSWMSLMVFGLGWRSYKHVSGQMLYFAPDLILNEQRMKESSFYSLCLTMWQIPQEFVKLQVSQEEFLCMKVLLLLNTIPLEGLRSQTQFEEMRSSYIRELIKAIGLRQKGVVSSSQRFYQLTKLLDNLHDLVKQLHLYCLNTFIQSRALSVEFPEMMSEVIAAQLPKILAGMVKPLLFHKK
Chain of Thyrotropin-releasing hormone receptor (Homo sapiens) (P34981 whole entry, looked up): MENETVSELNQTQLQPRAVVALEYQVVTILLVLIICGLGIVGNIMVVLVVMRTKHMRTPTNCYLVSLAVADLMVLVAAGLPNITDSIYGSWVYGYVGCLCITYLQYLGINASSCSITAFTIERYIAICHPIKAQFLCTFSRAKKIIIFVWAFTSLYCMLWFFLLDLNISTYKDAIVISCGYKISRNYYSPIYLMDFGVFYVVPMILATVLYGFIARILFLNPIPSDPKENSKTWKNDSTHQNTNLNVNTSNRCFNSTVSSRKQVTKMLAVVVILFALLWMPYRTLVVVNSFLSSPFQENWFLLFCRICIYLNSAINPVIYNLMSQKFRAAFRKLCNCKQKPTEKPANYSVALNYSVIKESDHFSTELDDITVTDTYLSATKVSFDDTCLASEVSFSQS

For `OCC(O)CO`, the compound was called inactive in assay [1], in assay [9], in assay [17] and in assay [18]. Further, the Potency result in [2], in assay [3], in [4], in assay [5], in assay [6] and in assay [7] was “inactive” in each case. The Potency result in [8], in assay [10], in assay [11], in assay [12], in assay [13] and in assay [14] was “inactive” in each case. The Potency entry in assay [15] and in assay [16] was “inactive” throughout.
`Cc1cc(C)cc(C)c1`: the compound was classed as inactive in assay [1] and in [9]. In addition, the Potency result in assay [2], in assay [3], in assay [4], in assay [5], in assay [6] and in assay [7] was “inactive” throughout. For the same compound, the Potency result in [8], in assay [10], in assay [11], in [12], in [14] and in [15] was “inactive” each time. Moreover, the Potency entry in assay [19] and in assay [16] was “inactive” each time.
With `CCOP(=S)(OCC)O/N=C(\C#N)c1ccccc1`, the result in assay [1] and in assay [9] was inactive. In addition, the Potency result in assay [2], in assay [3], in assay [5], in [6], in [7] and in assay [8] was “inactive” in each case. Besides, the Potency entry in assay [10], in assay [11], in [12], in [13], in [14] and in assay [15] was “inactive” throughout. Moreover, the Potency result in assay [19] is “inactive”. Also, the Potency in assay [4] is 13.3 µM (active); in [16], 30.6 µM (active).
As to `CNC(=O)N(C)c1nnc(C(C)(C)C)s1`, the result in assay [1] and in [9] was inactive. In addition, the Potency result in [2], in assay [3], in assay [4], in assay [5], in assay [6] and in assay [7] was “inactive” in each case. The Potency result in assay [8], in [10], in assay [11], in [12], in assay [14] and in [15] was “inactive” in each case. For the same compound, the Potency in assay [16] was 54.5 µM (active).
As for `CC(C)N(C(=O)SCC(Cl)=C(Cl)Cl)C(C)C`, the result in assay [1] and in assay [9] was inactive. Moreover, the Potency entry in [2], in assay [3], in assay [4], in assay [5], in assay [6] and in assay [7] was “inactive” throughout. Also, the Potency entry in [8], in assay [10], in [11], in assay [12], in [14] and in assay [15] was “inactive” in each case. The Potency result in [19] and in assay [16] was “inactive” in each case.
`N#CCCCl`: the outcome in assay [1] and in [9] was inactive. Moreover, the Potency result in [2], in assay [3], in assay [4], in assay [5], in assay [6] and in [7] was “inactive” throughout. For the same compound, the Potency result in assay [8], in [12], in assay [13], in assay [14], in assay [15] and in assay [16] was “inactive” each time.
Turning to `O=[N+]([O-])c1cccc2ccccc12`, the compound was classed as inactive in [1] and in [9]. The Potency entry in assay [2], in [3], in assay [4], in [5], in assay [6] and in assay [7] was “inactive” in each case. In addition, the Potency entry in assay [8], in assay [10], in [11], in assay [12], in [13] and in [14] was “inactive” each time. Further, the Potency entry in assay [15], in [19] and in [16] was “inactive” each time.
For `CC(C)(c1cc(Cl)c(O)c(Cl)c1)c1cc(Cl)c(O)c(Cl)c1`, the outcome in [1] and in assay [9] was inactive. Also, the Potency entry in assay [2], in [3], in assay [5], in assay [6], in assay [7] and in assay [8] was “inactive” throughout. For the same compound, the Potency entry in [12], in assay [15] and in assay [19] was “inactive” throughout. Moreover, the Potency in [4] is 7.7 µM (active); in assay [10], 30.1 µM (active); in assay [11], 34.7 µM (active); in assay [16] it was 54.5 µM (active) and 43.3 µM (active).
